For 40 molecules, growth inhibition results are on record in PubChem BioAssay (NCI).

About 79,000 compounds went through this panel and 15% of them were active in at least one assay; those are over-represented in the sample as a whole. A number with no mark means an inactive call. Active and inactive are the calls of the source. No stated cut-off is given here; in the data, active means growth inhibition above about 70%; inactive means the rest.

One assay is described as follows: NCI Yeast Anticancer Drug Screen. Data for the mec2-1 strain (AID 157). The conditions noted are these: S. cerevisiae mec2-1 strain, at 50.0 µM (retest, dose inferred, filed as 5.0), stronger effect = higher value. The method, boiled down:
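Strain: mec2-1 (DNA repair/cell cycle alteration). Compound exposure, then growth measured; inhibition expressed relative to vehicle.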
As to `COc1ccc(N=N/N=c2\sc3cc(Cl)ccc3n2C)cc1`, the growth inhibition is 43%.

In the case of `O=c1ccc2nc3ccccc3ccc-2c1`, the growth inhibition was -55%.

`CC(=O)Nc1ccc(O)c(=O)cc1`: the growth inhibition was 97% (active).

With `CC(=O)Oc1c([N+](=O)[O-])cc(-c2ccccc2)cc1[N+](=O)[O-]`, the growth inhibition was 100% (active).

Consider `Cc1cc(O)c(C)c(C)c1N=Nc1ccccc1`, for which the growth inhibition was -51%.

For `CCCCCCCC/C=C\CCCCCCCC(=O)O` (tested in a mixture with another compound), the growth inhibition is 100% (active).

As to `O=S(=O)(Nc1ccc(Cl)cc1)c1ccccc1`, the growth inhibition is 32%.

In the case of `COC(=O)[C@@]12OC[C@]34[C@H]([C@@H](O)[C@@H]1O)[C@@]1(C)CC(=O)C(O)=C(C)[C@@H]1C[C@H]3OC(=O)[C@H](OC(=O)C(Cc1ccccc1)NC(=O)OC(C)(C)C)[C@@H]24` (stereo not given in full), the growth inhibition is 68%.

Regarding `CSC(=S)n1nc(-c2cccs2)c(N=Nc2ccc(Cl)cc2)c1C(F)(F)F`, the growth inhibition was 86% (active).

As for `CCN1C2=NCCN2S(=O)(=O)c2ccccc21`, the growth inhibition is 9%.

For `CCCc1cc(-c2ccc(O)c(CCC)c2)ccc1O`, the growth inhibition was 99% (active).

In the case of `O=[N+]([O-])c1ccc(-c2cccc(Cl)c2)c([N+](=O)[O-])c1`, the growth inhibition was 99% (active).

On to `COC(=O)Oc1nn(C(=O)OC)c(=O)c2ccccc12`, for which the growth inhibition was 45%.

Take `Cc1n(CC(C)C)c2c([n+]1CC(=O)c1ccc([N+](=O)[O-])cc1)C(=O)c1ccccc1C2=O`: the growth inhibition was 98% (active).

Consider `O=C(c1ccccc1)C1C(c2ccccc2)OP(c2ccccc2)(c2ccccc2)(c2ccccc2)C1c1ccccc1` (stereo not given), for which the growth inhibition was 99% (active).

Turning to `Cc1nc2c(cnn2-c2ccccc2)c(=O)o1`, the growth inhibition is -52%.

Regarding `CCOC(=O)C(=O)Nc1nc2c(s1)C(=O)c1ccccc1C2=O`, the growth inhibition was 98% (active).

`O=C(CCl)OCC(=O)c1ccc(-c2ccccc2)cc1`: the growth inhibition was 97% (active).

With `ICCCCCCCCCC[n+]1ccc2ccccc2c1`, the growth inhibition was 99% (active).

Turning to `CCC(C)OC(=O)Nc1cccc(Cl)c1` (stereo not given), the growth inhibition was 1%.

Consider `COc1ccccc1CN1CCCN(Cc2ccccc2OC)C1c1ccccc1F`, for which the growth inhibition was -11%.

`ON=C(CC(O)(C(F)(F)Cl)C(F)(F)Cl)CC(O)(C(F)(F)Cl)C(F)(F)Cl`: the growth inhibition is 100% (active).

`COC(=O)Cn1/c(=N\N=C(/C)c2ccc(C)cc2)sc2ccccc21`: the growth inhibition is -2%.

With `CCN(CC)CCOc1ccc(NC(=S)Nc2ccc(OCC(C)C)cc2)cc1`, the growth inhibition is 65%.

In the case of `CCCCCCCCCCNC(=O)CBr`, the growth inhibition was 100% (active).

Take `CN(C)c1ccc(N=Nc2ccc(/C=C3\CCOC3=O)cc2)cc1`: the growth inhibition was -1%.

In the case of `CCc1cccc(CC)c1NC(=O)C1=C(C)NC(C)=C(C(=O)Nc2c(CC)cccc2CC)C1c1ccc2c(c1)OCO2`, the growth inhibition is 45%.

`Nc1cc2[nH]c(=O)c3cc(Cl)ccc3c2cc1Cl`: the growth inhibition was 79% (active).

`COc1ccc(OC(C)=O)c2c1CCC=CC2=O`: the growth inhibition was 96% (active).

Regarding `COc1ccc(-c2n[nH]c(C(F)(F)F)c2N=NN(C)C)cc1OC`, the growth inhibition is 99% (active).

For `CCC(=NCCCCCCN=C(CC)c1cc(C)cc([N+](=O)[O-])c1O)c1cc(C)cc([N+](=O)[O-])c1O.[Fe]`, the growth inhibition is 79% (active).

On to `COc1ccc(CN2CCCN(Cc3ccc(OC)cc3)C2Cc2cc(Cl)ccc2OC)cc1`, for which the growth inhibition was 61%.

With `Cc1cc(Cc2ccc(Cl)cc2)ccc1O`, the growth inhibition was 99% (active).

Take `CNCCN[C@@H]1c2cc3c(cc2[C@@H](c2cc(OC)c(O)c(OC)c2)[C@H]2C(=O)OC[C@@H]21)OCO3`: the growth inhibition is 91% (active).

Regarding `Cc1cc(NC(=S)SC(C)C)ccc1Br`, the growth inhibition is 100% (active).

In the case of `CC1CC2(C)ON=C(c3ccccc3)N2c2ccccc2S1` (stereo not given), the growth inhibition is 93% (active).

With `O=C(Cc1ccccc1)OC(C(=O)c1ccccc1)c1ccccc1` (stereo not given), the growth inhibition is 95% (active).

Regarding `Nc1ccc2ccccc2c1N=Nc1ccccc1`, the growth inhibition was 99% (active).

With `Clc1ccc(C(c2ccc(Cl)cc2)c2cncnc2)cc1`, the growth inhibition was 99% (active).

Consider `OC(C(=Nc1ccccc1)c1ccccc1)c1ccccc1` (stereo not given), for which the growth inhibition was 99% (active).

Staying with this assay, now noted: S. cerevisiae mec2-1 strain, at 50.0 µM, stronger effect = higher value.
With `COc1ccc(N=N/N=c2\sc3cc(Cl)ccc3n2C)cc1`, the growth inhibition is 6.15%.

As to `O=c1ccc2nc3ccccc3ccc-2c1`, the growth inhibition is 15.2%.

For the molecule `CC(=O)Nc1ccc(O)c(=O)cc1`, the growth inhibition is 87.5% (active).

With `CC(=O)Oc1c([N+](=O)[O-])cc(-c2ccccc2)cc1[N+](=O)[O-]`, the growth inhibition is 56.1%.

With `Cc1cc(O)c(C)c(C)c1N=Nc1ccccc1`, the growth inhibition is 6.3%.

Regarding `CCCCCCCC/C=C\CCCCCCCC(=O)O` (tested in a mixture with another compound), the growth inhibition was 99.3% (active).

For `O=S(=O)(Nc1ccc(Cl)cc1)c1ccccc1`, the growth inhibition is 46%.

For `COC(=O)[C@@]12OC[C@]34[C@H]([C@@H](O)[C@@H]1O)[C@@]1(C)CC(=O)C(O)=C(C)[C@@H]1C[C@H]3OC(=O)[C@H](OC(=O)C(Cc1ccccc1)NC(=O)OC(C)(C)C)[C@@H]24` (stereo not given in full), the growth inhibition is 79.2% (active).

As for `CSC(=S)n1nc(-c2cccs2)c(N=Nc2ccc(Cl)cc2)c1C(F)(F)F`, the growth inhibition is 93.4% (active).

Regarding `CCN1C2=NCCN2S(=O)(=O)c2ccccc21`, the growth inhibition was -4.45%.

As for `CCCc1cc(-c2ccc(O)c(CCC)c2)ccc1O`, the growth inhibition was 99.7% (active).

Consider `O=[N+]([O-])c1ccc(-c2cccc(Cl)c2)c([N+](=O)[O-])c1`, for which the growth inhibition is 99% (active).

Consider `COC(=O)Oc1nn(C(=O)OC)c(=O)c2ccccc12`, for which the growth inhibition is 24.2%.

With `Cc1n(CC(C)C)c2c([n+]1CC(=O)c1ccc([N+](=O)[O-])cc1)C(=O)c1ccccc1C2=O`, the growth inhibition is 90.7% (active).

In the case of `O=C(c1ccccc1)C1C(c2ccccc2)OP(c2ccccc2)(c2ccccc2)(c2ccccc2)C1c1ccccc1` (stereo not given), the growth inhibition was 99.8% (active).

For `Cc1nc2c(cnn2-c2ccccc2)c(=O)o1`, the growth inhibition is 2.25%.

For the molecule `CCOC(=O)C(=O)Nc1nc2c(s1)C(=O)c1ccccc1C2=O`, the growth inhibition was 95.8% (active).

As to `O=C(CCl)OCC(=O)c1ccc(-c2ccccc2)cc1`, the growth inhibition was -1.9%.

For `ICCCCCCCCCC[n+]1ccc2ccccc2c1`, the growth inhibition was 89.8% (active).

As to `CCC(C)OC(=O)Nc1cccc(Cl)c1` (stereo not given), the growth inhibition was 23.9%.

Turning to `COc1ccccc1CN1CCCN(Cc2ccccc2OC)C1c1ccccc1F`, the growth inhibition was 43.5%.

Consider `ON=C(CC(O)(C(F)(F)Cl)C(F)(F)Cl)CC(O)(C(F)(F)Cl)C(F)(F)Cl`, for which the growth inhibition is 99.6% (active).

Turning to `COC(=O)Cn1/c(=N\N=C(/C)c2ccc(C)cc2)sc2ccccc21`, the growth inhibition was 26.7%.

On to `CCN(CC)CCOc1ccc(NC(=S)Nc2ccc(OCC(C)C)cc2)cc1`, for which the growth inhibition is 34.1%.

With `CCCCCCCCCCNC(=O)CBr`, the growth inhibition was 64.8%.

In the case of `CN(C)c1ccc(N=Nc2ccc(/C=C3\CCOC3=O)cc2)cc1`, the growth inhibition is 19.4%.

Take `CCc1cccc(CC)c1NC(=O)C1=C(C)NC(C)=C(C(=O)Nc2c(CC)cccc2CC)C1c1ccc2c(c1)OCO2`: the growth inhibition was 92.5% (active).

In the case of `Nc1cc2[nH]c(=O)c3cc(Cl)ccc3c2cc1Cl`, the growth inhibition is -3.35%.

In the case of `COc1ccc(OC(C)=O)c2c1CCC=CC2=O`, the growth inhibition is 41.9%.

Take `COc1ccc(-c2n[nH]c(C(F)(F)F)c2N=NN(C)C)cc1OC`: the growth inhibition was 99.5% (active).

For `CCC(=NCCCCCCN=C(CC)c1cc(C)cc([N+](=O)[O-])c1O)c1cc(C)cc([N+](=O)[O-])c1O.[Fe]`, the growth inhibition is 72.3% (active).

Turning to `COc1ccc(CN2CCCN(Cc3ccc(OC)cc3)C2Cc2cc(Cl)ccc2OC)cc1`, the growth inhibition is 48.8%.

As for `Cc1cc(Cc2ccc(Cl)cc2)ccc1O`, the growth inhibition was 46.1%.

Regarding `CNCCN[C@@H]1c2cc3c(cc2[C@@H](c2cc(OC)c(O)c(OC)c2)[C@H]2C(=O)OC[C@@H]21)OCO3`, the growth inhibition is 65.3%.

Regarding `Cc1cc(NC(=S)SC(C)C)ccc1Br`, the growth inhibition was 99.7% (active).

With `CC1CC2(C)ON=C(c3ccccc3)N2c2ccccc2S1` (stereo not given), the growth inhibition is 90% (active).

For `O=C(Cc1ccccc1)OC(C(=O)c1ccccc1)c1ccccc1` (stereo not given), the growth inhibition was 10.3%.

For the molecule `Nc1ccc2ccccc2c1N=Nc1ccccc1`, the growth inhibition was 99% (active).

As to `Clc1ccc(C(c2ccc(Cl)cc2)c2cncnc2)cc1`, the growth inhibition was 90% (active).

As for `OC(C(=Nc1ccccc1)c1ccccc1)c1ccccc1` (stereo not given), the growth inhibition was 98.6% (active).
